Reference: PubChem BioAssay (EPA / NIEHS)
Some compounds were tested as several samples or in several runs, with calls that do not always agree. The source made the active and inactive calls. The calls were made as follows: active = hit-call score of the fitted dose curve at least 0.9, where 1 is the maximum; inactive = score below 0.9.

Assays:
[1] = ATG_GLI_CIS: Attagene CIS-FACTORIAL HepG2 Assay for human Zinc Finger Protein GLI1 (AID 2282945); conditions: HepG2, Attagene cis-factorial reporter mRNA, GLI element; actives raise or lower the signal
Method in brief: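 Bidirectional curve fits relative to DMSO, using reporter mRNA levels from RT-PCR plus capillary electrophoresis. Cells were HepG2 transiently carrying cis-regulated reporter constructs, harvested 24 h after dosing.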

[2] = ATG_GRE_CIS: Attagene CIS-FACTORIAL HepG2 Assay for human Glucocorticoid Response Elements (GRE) (AID 2282947); conditions: HepG2 GRE cis-reporter, Attagene multiplex mRNA; actives raise or lower the signal
Method in brief: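 Reporter transcripts read by RT-PCR with capillary electrophoresis fluorescence after a 24 h chemical exposure of HepG2 cells transiently transfected with multiple cis-element reporter units. Gain or loss fitted against DMSO.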

[3] = ATG_ISRE_CIS: Attagene CIS-FACTORIAL HepG2 Assay for human Interferon Regulatory Factor 1 (IRF1) binding to an Interferon-Stimulated Response Element (ISRE) (AID 2282948); conditions: HepG2 ISRE cis-reporter (Attagene), mRNA transcription readout; actives raise or lower the signal
Method in brief: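 Read-out: fluorescent RT-PCR products resolved by capillary electrophoresis, reporting endogenous transcription factor activity via ISRE-driven reporter mRNA in transfected HepG2 cells dosed for 24 h; gain or loss fitted relative to DMSO.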

[4] = ATG_M_32_CIS: Attagene CIS-FACTORIAL HepG2 Assay for M32 Transcription Factor (Internal Marker) (AID 2282949); conditions: HepG2 Attagene cis-factorial M32 reporter, mRNA; actives raise or lower the signal;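 also: background control marker of the multiplexed CIS panel rather than a real target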
Method in brief: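 HepG2 human liver cells transiently transfected with cis-promoter-driven multiple reporter transcription units, dosed 24 h. Reporter mRNA quantified by RT-PCR, FAM-labelled primer extension, HpaI digest and capillary electrophoresis; bidirectional fit versus DMSO baseline.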

[5] = molecular target: Hypoxia-inducible factor 1-alpha (Homo sapiens) (UniProt Q16665); assay: ATG_HIF1a_CIS: Attagene CIS-FACTORIAL HepG2 Assay for human Hypoxia Inducible Factor 1 (HIF1A) (AID 2282951); conditions: HepG2 Attagene cis-factorial HIF1a reporter transcription; actives raise or lower the signal
Chain of Hypoxia-inducible factor 1-alpha (Homo sapiens) (Q16665 whole entry, looked up): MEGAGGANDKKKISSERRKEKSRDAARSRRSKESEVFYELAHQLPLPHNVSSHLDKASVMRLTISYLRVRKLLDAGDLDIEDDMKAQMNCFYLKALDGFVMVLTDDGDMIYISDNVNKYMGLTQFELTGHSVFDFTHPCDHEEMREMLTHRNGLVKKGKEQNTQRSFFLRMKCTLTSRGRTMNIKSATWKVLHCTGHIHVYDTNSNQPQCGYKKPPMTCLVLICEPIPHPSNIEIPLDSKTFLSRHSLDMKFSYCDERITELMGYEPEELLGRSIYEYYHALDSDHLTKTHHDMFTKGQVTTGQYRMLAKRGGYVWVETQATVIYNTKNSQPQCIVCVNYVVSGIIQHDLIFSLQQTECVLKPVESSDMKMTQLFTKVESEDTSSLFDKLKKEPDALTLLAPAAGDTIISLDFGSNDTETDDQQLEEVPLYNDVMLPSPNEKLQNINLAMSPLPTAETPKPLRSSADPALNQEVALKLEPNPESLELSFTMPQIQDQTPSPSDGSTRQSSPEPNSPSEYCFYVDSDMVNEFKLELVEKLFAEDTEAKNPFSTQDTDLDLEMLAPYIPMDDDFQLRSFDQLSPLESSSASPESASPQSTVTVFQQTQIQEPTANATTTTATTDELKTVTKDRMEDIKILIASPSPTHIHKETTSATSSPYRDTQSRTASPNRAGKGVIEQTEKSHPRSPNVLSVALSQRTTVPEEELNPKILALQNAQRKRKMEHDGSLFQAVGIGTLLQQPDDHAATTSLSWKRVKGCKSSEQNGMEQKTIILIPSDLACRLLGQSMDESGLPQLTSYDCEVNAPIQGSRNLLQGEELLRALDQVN
Method in brief: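 Measures endogenous transcription-factor activity through cis-regulated reporter mRNA in HepG2. Cells dosed 24 h; transcripts quantified by RT-PCR with 6-FAM-labelled products separated by capillary electrophoresis; DMSO serves as negative control.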

[6] = molecular target: Hepatocyte nuclear factor 6 (Homo sapiens) (UniProt Q9UBC0); assay: ATG_HNF6_CIS: Attagene CIS-FACTORIAL HepG2 Assay for human Hepatocyte Nuclear Factor 6 (HNF6) (AID 2282952); conditions: HepG2 Attagene cis-factorial HNF6 reporter transcription; actives raise or lower the signal
Chain of Hepatocyte nuclear factor 6 (Homo sapiens) (Q9UBC0 whole entry, looked up, the tested form may be a part): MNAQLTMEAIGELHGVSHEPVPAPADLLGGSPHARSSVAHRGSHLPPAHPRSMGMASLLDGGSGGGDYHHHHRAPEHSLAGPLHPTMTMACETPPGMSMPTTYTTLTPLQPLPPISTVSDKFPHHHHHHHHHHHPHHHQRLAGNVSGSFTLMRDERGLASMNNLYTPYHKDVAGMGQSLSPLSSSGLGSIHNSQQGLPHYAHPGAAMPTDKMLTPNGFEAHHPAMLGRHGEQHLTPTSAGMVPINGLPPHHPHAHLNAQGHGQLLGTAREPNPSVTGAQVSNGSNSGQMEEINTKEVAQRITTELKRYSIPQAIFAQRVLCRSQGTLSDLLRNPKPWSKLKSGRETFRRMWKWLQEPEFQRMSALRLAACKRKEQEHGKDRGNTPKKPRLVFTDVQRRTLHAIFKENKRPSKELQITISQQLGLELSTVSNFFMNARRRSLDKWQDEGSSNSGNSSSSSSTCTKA
Method in brief: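 Twenty-four-hour chemical treatment of reporter-transfected HepG2 cells precedes RNA isolation, DNase-treated reverse transcription and PCR of reporter sequences. Labelled fragments are sized by capillary electrophoresis and fitted bidirectionally versus DMSO.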

[7] = molecular target: Heat shock factor protein 1 (Homo sapiens) (UniProt Q00613); assay: ATG_HSE_CIS: Attagene CIS-FACTORIAL HepG2 Assay for human Heat Shock Transcription Factor 1 (HSE) (AID 2282953); conditions: HepG2 HSE cis-reporter, Attagene RNA transcription; actives raise or lower the signal
Chain of Heat shock factor protein 1 (Homo sapiens) (Q00613 whole entry, looked up): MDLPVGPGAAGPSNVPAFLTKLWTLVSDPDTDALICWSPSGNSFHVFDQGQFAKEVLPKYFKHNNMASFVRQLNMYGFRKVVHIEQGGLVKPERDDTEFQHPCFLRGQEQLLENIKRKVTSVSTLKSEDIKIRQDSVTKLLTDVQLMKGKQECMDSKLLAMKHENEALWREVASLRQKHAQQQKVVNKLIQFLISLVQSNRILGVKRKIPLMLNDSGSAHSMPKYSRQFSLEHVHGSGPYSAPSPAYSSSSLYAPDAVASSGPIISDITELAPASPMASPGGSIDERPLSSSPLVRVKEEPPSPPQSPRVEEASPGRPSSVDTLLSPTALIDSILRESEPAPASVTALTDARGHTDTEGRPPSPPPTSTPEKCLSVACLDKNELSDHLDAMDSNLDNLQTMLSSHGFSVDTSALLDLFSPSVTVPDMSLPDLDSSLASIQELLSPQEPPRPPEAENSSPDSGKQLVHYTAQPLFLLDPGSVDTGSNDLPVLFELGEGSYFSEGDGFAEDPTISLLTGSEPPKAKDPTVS
Method in brief: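 Using HepG2 with transfected cis-driven reporter constructs, compound effects on endogenous factor activity are scored as reporter mRNA change at 24 h. Detection: RT-PCR, HpaI digestion, capillary electrophoresis; bidirectional fitting to DMSO.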

[8] = ATG_MRE_CIS: Attagene CIS-FACTORIAL HepG2 Assay for human Metal Responsive Element (MRE) (AID 2282954); conditions: HepG2 MRE cis-reporter transcription, Attagene multiplex; actives raise or lower the signal
Method in brief: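 Endogenous MRE-dependent transcription read as reporter mRNA in transiently transfected human HepG2 cells at 24 h. RNA reverse-transcribed, PCR-amplified, labelled and resolved by capillary electrophoresis; gain or loss relative to DMSO.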

[9] = ATG_PBREM_CIS: Attagene CIS-FACTORIAL HepG2 Assay for human Phenobarbital-responsive Enhancer Module (PBREM) (AID 2282955); conditions: HepG2 PBREM cis-reporter, Attagene multiplexed transcription; actives raise or lower the signal
Method in brief: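 Fluorescence of labelled reporter cDNA fragments, resolved by capillary electrophoresis, gives mRNA induction in transfected HepG2 cells treated for 24 h; DMSO serves as negative control and baseline.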

[10] = ATG_PXRE_CIS: Attagene CIS-FACTORIAL HepG2 Assay for human Pregnane X Receptor Element (PXRE) (AID 2282957); conditions: HepG2 Attagene CIS-FACTORIAL PXRE reporter, mRNA; actives raise or lower the signal
Method in brief: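 Bidirectional activity, baselined to DMSO, derived from reporter mRNA fluorescence (RT-PCR plus capillary electrophoresis) in HepG2 cells bearing cis-promoter reporter units, 24 h exposure.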

[11] = ATG_RORE_CIS: Attagene CIS-FACTORIAL HepG2 Assay for human RAR-related Orphan Receptor Element (RORE) (AID 2282959); conditions: HepG2 Attagene cis-factorial RORE reporter, mRNA; actives raise or lower the signal
Method in brief: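 Cells were HepG2 carrying transfected cis-regulated reporter constructs, dosed for 24 hours. Total RNA was reverse-transcribed and reporter cDNA amplified, fluorescently labeled and sized by capillary electrophoresis. Activity was fitted bidirectionally relative to DMSO.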

[12] = ATG_Sox_CIS: Attagene CIS-FACTORIAL HepG2 Assay for human SRY-box transcription factor (SOX) (AID 2282960); conditions: HepG2 Attagene cis-factorial SOX reporter, mRNA; actives raise or lower the signal
Method in brief: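 Transient MRTU transfection of HepG2; 24 h compound incubation; TriZol RNA, oligo(dT) RT, PCR, 6-FAM primer extension, HpaI cut, CE. Bidirectional fit, DMSO = baseline.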

[13] = molecular target: Transcription factor Sp1 (Homo sapiens) (UniProt P08047); assay: ATG_Sp1_CIS: Attagene CIS-FACTORIAL HepG2 Assay for human Specificity Protein 1 (Sp1) (AID 2282961); conditions: HepG2 Sp1 cis-reporter transcription, actives raise or lower the signal
Chain of Transcription factor Sp1 (Homo sapiens) (P08047 whole entry, looked up): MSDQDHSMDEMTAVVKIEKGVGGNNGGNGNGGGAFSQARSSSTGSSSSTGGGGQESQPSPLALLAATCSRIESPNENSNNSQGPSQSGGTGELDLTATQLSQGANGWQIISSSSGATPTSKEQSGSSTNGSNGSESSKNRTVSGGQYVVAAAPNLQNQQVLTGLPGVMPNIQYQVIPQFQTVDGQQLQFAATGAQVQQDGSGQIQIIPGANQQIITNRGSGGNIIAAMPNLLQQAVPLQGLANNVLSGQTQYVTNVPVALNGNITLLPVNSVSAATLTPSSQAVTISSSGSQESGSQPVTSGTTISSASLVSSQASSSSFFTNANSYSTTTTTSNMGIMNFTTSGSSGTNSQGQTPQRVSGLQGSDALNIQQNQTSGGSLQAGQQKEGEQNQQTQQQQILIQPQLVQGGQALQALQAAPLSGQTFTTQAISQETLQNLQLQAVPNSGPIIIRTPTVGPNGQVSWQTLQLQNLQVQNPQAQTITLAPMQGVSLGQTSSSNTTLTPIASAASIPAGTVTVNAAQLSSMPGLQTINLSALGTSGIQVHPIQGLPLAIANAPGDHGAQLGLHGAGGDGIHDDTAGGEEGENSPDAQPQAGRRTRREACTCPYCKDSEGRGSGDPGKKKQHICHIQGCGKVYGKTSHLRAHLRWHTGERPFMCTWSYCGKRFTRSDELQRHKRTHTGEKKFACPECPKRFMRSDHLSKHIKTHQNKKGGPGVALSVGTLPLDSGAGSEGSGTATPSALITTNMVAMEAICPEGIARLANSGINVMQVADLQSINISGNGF
Method in brief: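 Endogenous Sp1 activity was gauged in human liver HepG2 cells bearing transfected reporter units under a cis-regulating promoter. After 24 h dosing, reporter mRNA was quantified by RT-PCR with capillary electrophoresis, and activity fitted bidirectionally versus DMSO.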

[14] = ATG_SREBP_CIS: Attagene CIS-FACTORIAL HepG2 Assay for human Sterol Regulatory Element Binding (SREBP) (AID 2282962); conditions: HepG2 Attagene cis-factorial SREBP reporter, mRNA; actives raise or lower the signal
Method in brief: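 Readout: fluorescent reporter-transcript peaks resolved by capillary electrophoresis after RT-PCR. Cells were human HepG2 carrying transfected cis-promoter reporter constructs, dosed for 24 h. Gain or loss of signal was fitted against DMSO controls.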

[15] = molecular target: Signal transducer and activator of transcription 3 (Homo sapiens) (UniProt P40763); assay: ATG_STAT3_CIS: Attagene CIS-FACTORIAL HepG2 Assay for human Signal Transducer and Activator of Transcription 3 (STAT3) (AID 2282963); conditions: HepG2, Attagene cis-factorial STAT3 reporter transcription; actives raise or lower the signal
Chain of Signal transducer and activator of transcription 3 (Homo sapiens) (P40763 whole entry, looked up): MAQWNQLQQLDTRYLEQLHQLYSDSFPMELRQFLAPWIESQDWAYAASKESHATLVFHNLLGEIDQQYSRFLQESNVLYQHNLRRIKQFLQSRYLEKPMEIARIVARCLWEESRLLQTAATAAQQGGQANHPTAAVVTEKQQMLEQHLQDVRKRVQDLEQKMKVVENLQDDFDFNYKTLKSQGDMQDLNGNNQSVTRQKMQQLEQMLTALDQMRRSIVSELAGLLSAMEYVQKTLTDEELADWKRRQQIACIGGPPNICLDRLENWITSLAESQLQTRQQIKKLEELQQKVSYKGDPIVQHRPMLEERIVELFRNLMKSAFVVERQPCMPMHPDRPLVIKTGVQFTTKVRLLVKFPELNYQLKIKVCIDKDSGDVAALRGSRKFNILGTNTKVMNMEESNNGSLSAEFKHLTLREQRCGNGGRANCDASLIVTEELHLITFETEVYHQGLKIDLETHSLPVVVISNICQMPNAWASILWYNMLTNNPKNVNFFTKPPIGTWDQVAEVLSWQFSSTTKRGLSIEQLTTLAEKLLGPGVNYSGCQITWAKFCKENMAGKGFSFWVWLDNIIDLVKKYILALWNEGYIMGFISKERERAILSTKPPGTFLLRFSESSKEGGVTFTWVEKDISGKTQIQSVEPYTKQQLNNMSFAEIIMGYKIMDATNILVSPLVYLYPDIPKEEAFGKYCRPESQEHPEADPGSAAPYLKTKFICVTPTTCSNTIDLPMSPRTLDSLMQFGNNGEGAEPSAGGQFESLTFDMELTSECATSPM
Method in brief: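 Readout is reporter transcript quantified by RT-PCR and capillary electrophoresis, with 6-FAM primer extension and HpaI digestion. Total RNA is taken 24 h after dosing transiently transfected HepG2 carrying cis-regulated reporter units. Bidirectional fit against DMSO.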

[16] = ATG_TA_CIS: Attagene CIS-FACTORIAL HepG2 Assay for human TA Basal Promoter (AID 2282964); conditions: HepG2 Attagene CIS-factorial TA basal promoter reporter; actives raise or lower the signal
Method in brief: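 Transient MRTU transfection of HepG2 preceded 24 h compound exposure. Reporter mRNA levels were then read by RT-PCR with capillary electrophoresis, and this background-control endpoint was fitted bidirectionally to DMSO.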

[17] = ATG_PPRE_CIS: Attagene CIS-FACTORIAL HepG2 Assay for human Peroxisome Proliferator-activated Response Element (PPRE) (AID 2282958); conditions: HepG2 PPRE cis-element reporter, Attagene transcription factor profiling; actives raise or lower the signal
Method in brief: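 Cells are first transfected transiently with the multiplexed reporter library, then dosed for 24 h. Total RNA is reverse-transcribed, amplified, fluorescently end-labeled and HpaI-cut before capillary electrophoresis; activity is fitted bidirectionally against DMSO controls.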

[18] = molecular target: Bile acid receptor (Homo sapiens) (UniProt Q96RI1); assay: ATG_IR1_CIS: Attagene CIS-FACTORIAL HepG2 Assay for human Nuclear Receptor Subfamily 1 Group H Member 4 (NR1H4), IR1 submotif (AID 2282946); conditions: IR1 reporter transcription, actives raise or lower the signal
Chain of Bile acid receptor (Homo sapiens) (Q96RI1 whole entry, looked up): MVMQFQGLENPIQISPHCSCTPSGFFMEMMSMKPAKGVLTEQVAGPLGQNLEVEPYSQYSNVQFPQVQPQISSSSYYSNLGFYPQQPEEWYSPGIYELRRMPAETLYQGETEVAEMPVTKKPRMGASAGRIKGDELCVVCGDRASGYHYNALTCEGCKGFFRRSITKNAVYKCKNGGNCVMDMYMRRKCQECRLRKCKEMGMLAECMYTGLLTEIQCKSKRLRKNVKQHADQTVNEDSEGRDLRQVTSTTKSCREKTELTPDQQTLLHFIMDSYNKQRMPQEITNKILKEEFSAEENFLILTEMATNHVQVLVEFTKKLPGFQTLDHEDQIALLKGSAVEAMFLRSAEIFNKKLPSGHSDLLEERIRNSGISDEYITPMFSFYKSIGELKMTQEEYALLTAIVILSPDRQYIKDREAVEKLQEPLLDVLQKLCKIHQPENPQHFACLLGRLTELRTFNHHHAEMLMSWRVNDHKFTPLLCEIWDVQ
Method in brief: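 HepG2 cells transiently transfected with multiplexed cis-element reporter units read endogenous transcription factor activity. After 24 h compound exposure, reporter mRNA was quantified by RT-PCR, fluorescent labelling, HpaI digestion and capillary electrophoresis; bidirectional fitting versus DMSO baseline.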

Measured: AC50

CCCCCCCCC(=O)O
inactive: [1] | [2] | [3] | [4] | [5] | [6] | [7] | [8] | [9] | [10] | [11] | [12] | [13] | [14] | [15] | [16]

Cc1ccc(S(=O)(=O)O)c(C)c1
inactive: [1] | [2] | [3] | [4] | [5] | [6] | [7] | [8] | [9] | [10] | [17] | [12] | [13] | [14] | [15] | [16]
active: [10] 27.3 µM

Oc1cc2ccccc2c2ccccc12
inactive: [1] | [18] | [2] | [3] | [4] | [5] | [6] | [7] | [8] | [17] | [11] | [12] | [13] | [14] | [15] | [16]
active: [10] 3.71 µM

CCCCOCCO
inactive: [1] | [18] | [2] | [3] | [4] | [5] | [6] | [7] | [8] | [9] | [10] | [17] | [11] | [12] | [13] | [14] | [15] | [16]
